From PubChem BioAssay
Calls of active or inactive are those of the source.

How the values were obtained:
[1] = test system: PRMT1 (protein arginine N-methyltransferase 1); assay: PRMT1 binders on small-molecule microarrays, primary screen, biochemical, small-molecule microarray, 635 nm fluorescence (AID 1088); conditions: small-molecule microarray binding, higher = more signal;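 further: binding of Prmt1 protein to compounds spotted on small-molecule microarray slides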
[2] = yeast growth modulation, basal conditions, primary screen, YJM789 clinical isolate, OD600, 24 h (AID 1089);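 further: growth of clinical yeast isolate S. cerevisiae YJM 789 seeded 1000 cells per well; test concentration not given here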; conditions: S. cerevisiae YJM789 growth, higher = more signal, called active from +8 up or from −8 down
[3] = fission yeast growth modulation, primary screen, strain 972, OD600, 24 h, no modulator (AID 1090);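 further: basal condition with compound alone and no growth modifier present; test concentration not given here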; conditions: S. pombe 972 growth, higher = more signal, called active from +8 up or from −8 down
[4] = S. cerevisiae growth modulation with rapamycin, primary screen, strain BY4716, OD600, 96 h (AID 1091); conditions: higher = more signal, called active from +8 up or from −8 down; further: test concentration not given here
[5] = target: Torsin-1A-interacting protein 2 (Homo sapiens) (UniProt Q8NFQ8); assay: LULL1 binders on small-molecule microarray, primary screen, cell lysate, human LULL1 lysate, 635/667 nm fluorescence (AID 1092); conditions: hLULL1 lysate binding, 635 nm fluorescence, higher = more signal;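 further: probe is lysate of COS7 cells overexpressing human LULL1; score merges per-feature 667 nm fluorescence with signal-to-noise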
[6] = E. coli growth modulation, two-sided OD650, primary screen, E. coli filamentation project, strain DRC41, 24 h (AID 1093); conditions: OD650, 24 h, higher = more signal, called active from +8 up or from −8 down;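 further: MC1000 strain lacking acrAB efflux and sulA so SOS filamentation is blocked; test concentration not given here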
[7] = small-molecule microarray binders of probe aLefty2, primary screen, biochemical, biotinylated probe, 635/667 nm fluorescence (AID 1094); conditions: higher = more signal;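 further: score merges spot fluorescence near 667 nm with spot signal-to-noise ratio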
[8] = test system: Noggin (protein binding on small-molecule microarray); assay: Noggin binders on small-molecule microarray, primary screen, biochemical, 635/667 nm fluorescence (AID 1095); conditions: 635 nm fluorescence, higher = more signal;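 further: score merges 667 nm feature fluorescence with signal to noise over triplicate slides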
[9] = target: Neurogenic locus notch homolog protein 3 (Homo sapiens) (UniProt Q9UM47); assay: NOTCH3 binders on small-molecule microarray, primary screen, biochemical, 635/667 nm fluorescence (AID 1096); conditions: NOTCH3 binding, 635 nm fluorescence, higher = more signal
[10] = small-molecule microarray binders of probe aEGFR, primary screen, biochemical, biotinylated probe, 635/667 nm fluorescence (AID 1097); conditions: higher = more signal;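 further: probe is a biotinylated anti-EGFR antibody binding compounds printed on slides; score combines fluorescence near 667 nm and signal to noise of each spot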
[11] = test system: Plasmodium falciparum Sir2 (PF13_0152, Sir2A); assay: pfSir2 binders on small-molecule microarrays, primary screen, biochemical, small-molecule microarray, 635 nm fluorescence (AID 1098); conditions: small-molecule microarray binding, fluorescence 635 nm; higher = more signal;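 further: score merges spot fluorescence intensity with its signal-to-noise ratio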
[12] = small-molecule microarray binders of probe aDKK1, primary screen, biochemical, biotinylated probe, 635/667 nm fluorescence (AID 1099); conditions: higher = more signal;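 further: score merges 667nm spot fluorescence with signal to noise across triplicate slides; reference of the scale not given here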
[13] = small-molecule microarray binders of probe aCHRDL2, primary screen, biochemical, biotinylated probe, 635/667 nm fluorescence (AID 1100); conditions: higher = more signal
[14] = splicing luciferase reporter signal modulators, primary screen, spliceosome inhibition project, cell-based, HEK293, splice +/- reporter (AID 1101); conditions: luminescence, 24 h, higher = more signal, called active from +8 up or from −8 down;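 further: HEK293 cells carrying a splicing-competent luciferase reporter gene; test concentration not given here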
[15] = target: Fibroblast growth factor 10 (Homo sapiens) (UniProt O15520); assay: FGF10 binders on small-molecule microarrays, primary screen, biochemical, small-molecule microarray, 635 nm fluorescence (AID 1102); conditions: FGF10 binding, fluorescence 635 nm, higher = more signal
[16] = test system: glycogen synthase kinase-3 (GSK3A per assay name; protocol says GSK3B); assay: GSK3 binders on small-molecule microarrays, primary screen, biochemical, small-molecule microarray, 635 nm fluorescence, GSK3A (AID 1103); conditions: small-molecule microarray binding, fluorescence 635 nm; higher = more signal; further: the record names both GSK3A and GSK3B
[17] = target: Epidermal growth factor receptor (Homo sapiens) (UniProt P00533); assay: EGFR binders on small-molecule microarrays, primary screen, biochemical, small-molecule microarray, 635 nm fluorescence (AID 1104); conditions: EGFR binding, higher = more signal;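 further: score merges 667 nm emission intensity with spot signal to noise over triplicate slides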
[18] = target: Follistatin-related protein 3 (Homo sapiens) (UniProt O95633); assay: FSTL3 binders on small-molecule microarrays, primary screen, biochemical, small-molecule microarray, 635 nm fluorescence (AID 1105); conditions: FSTL3 binding, higher = more signal;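 further: score merges emission near 667 nm and signal to noise per printed spot across three slides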
[19] = target: Dickkopf-related protein 1 (Homo sapiens) (UniProt O94907); assay: DKK1 binders on small-molecule microarrays, primary screen, biochemical, small-molecule microarray, 635 nm fluorescence scan (AID 1106); conditions: DKK1 binding, higher = more signal;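 further: score merges emission near 667 nm with signal to noise over three replicate slides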
[20] = test system: Inhibin beta A chain (activin A); assay: INHBA (activin A) binders on microarrays, primary screen, biochemical, small-molecule microarray, 635 nm fluorescence scan (AID 1107); conditions: small-molecule microarray binding, higher = more signal;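 further: mouse activin A protein probed at 4.33 µg/mL on printed slides; score merges bound-protein fluorescence near 667 nm with spot signal-to-noise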

Sequence of Torsin-1A-interacting protein 2 (Homo sapiens) (Q8NFQ8 whole entry, looked up): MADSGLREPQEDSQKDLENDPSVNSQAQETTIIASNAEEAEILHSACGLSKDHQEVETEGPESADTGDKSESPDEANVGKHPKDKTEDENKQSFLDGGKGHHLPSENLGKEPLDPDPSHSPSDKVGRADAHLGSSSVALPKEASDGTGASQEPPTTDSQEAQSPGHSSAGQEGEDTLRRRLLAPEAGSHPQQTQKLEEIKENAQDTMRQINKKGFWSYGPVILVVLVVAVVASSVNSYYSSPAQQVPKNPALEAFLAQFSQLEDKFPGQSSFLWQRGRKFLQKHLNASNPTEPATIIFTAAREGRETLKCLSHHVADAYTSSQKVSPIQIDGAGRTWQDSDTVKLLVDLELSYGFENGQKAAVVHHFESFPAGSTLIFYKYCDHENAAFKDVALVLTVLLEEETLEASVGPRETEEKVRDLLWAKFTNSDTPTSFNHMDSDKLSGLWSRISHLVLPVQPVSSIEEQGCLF
Sequence of Epidermal growth factor receptor (Homo sapiens) (P00533 whole entry, looked up): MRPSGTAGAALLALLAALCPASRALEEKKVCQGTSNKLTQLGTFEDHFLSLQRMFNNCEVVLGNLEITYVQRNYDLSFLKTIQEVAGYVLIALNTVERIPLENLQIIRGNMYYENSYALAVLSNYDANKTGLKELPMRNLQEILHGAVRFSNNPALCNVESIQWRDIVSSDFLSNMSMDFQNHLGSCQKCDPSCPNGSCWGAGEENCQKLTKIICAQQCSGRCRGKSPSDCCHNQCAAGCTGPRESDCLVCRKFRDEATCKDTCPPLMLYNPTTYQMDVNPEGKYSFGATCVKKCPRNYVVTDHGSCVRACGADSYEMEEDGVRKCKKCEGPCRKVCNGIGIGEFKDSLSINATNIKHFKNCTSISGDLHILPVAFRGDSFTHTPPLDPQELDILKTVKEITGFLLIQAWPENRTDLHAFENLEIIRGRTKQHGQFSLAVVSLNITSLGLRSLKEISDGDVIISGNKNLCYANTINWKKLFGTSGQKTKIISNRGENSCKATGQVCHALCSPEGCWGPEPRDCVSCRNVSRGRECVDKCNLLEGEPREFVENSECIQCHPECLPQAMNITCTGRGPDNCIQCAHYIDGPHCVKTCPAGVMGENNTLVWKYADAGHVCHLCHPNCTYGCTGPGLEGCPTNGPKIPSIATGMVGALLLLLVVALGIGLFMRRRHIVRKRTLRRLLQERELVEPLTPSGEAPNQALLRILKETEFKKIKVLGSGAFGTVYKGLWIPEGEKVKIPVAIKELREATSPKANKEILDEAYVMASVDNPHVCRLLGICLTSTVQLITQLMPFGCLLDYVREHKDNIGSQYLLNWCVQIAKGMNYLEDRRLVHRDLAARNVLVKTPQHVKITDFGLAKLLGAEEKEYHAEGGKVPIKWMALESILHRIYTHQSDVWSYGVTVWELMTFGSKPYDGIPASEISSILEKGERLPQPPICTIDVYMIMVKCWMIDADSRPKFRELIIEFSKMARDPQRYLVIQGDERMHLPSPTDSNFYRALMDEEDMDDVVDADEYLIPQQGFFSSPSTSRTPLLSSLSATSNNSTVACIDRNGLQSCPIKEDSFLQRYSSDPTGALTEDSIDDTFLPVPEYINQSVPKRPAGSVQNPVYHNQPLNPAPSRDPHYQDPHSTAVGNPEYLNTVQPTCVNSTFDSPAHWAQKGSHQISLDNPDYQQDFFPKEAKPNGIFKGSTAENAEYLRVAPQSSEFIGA
Sequence of Fibroblast growth factor 10 (Homo sapiens) (O15520 whole entry, looked up): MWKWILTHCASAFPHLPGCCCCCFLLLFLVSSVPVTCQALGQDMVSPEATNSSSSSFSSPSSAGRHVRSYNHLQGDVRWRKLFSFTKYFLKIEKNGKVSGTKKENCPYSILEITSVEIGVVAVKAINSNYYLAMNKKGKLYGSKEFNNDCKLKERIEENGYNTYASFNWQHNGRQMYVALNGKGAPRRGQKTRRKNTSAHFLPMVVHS
Sequence of Neurogenic locus notch homolog protein 3 (Homo sapiens) (Q9UM47 whole entry, looked up): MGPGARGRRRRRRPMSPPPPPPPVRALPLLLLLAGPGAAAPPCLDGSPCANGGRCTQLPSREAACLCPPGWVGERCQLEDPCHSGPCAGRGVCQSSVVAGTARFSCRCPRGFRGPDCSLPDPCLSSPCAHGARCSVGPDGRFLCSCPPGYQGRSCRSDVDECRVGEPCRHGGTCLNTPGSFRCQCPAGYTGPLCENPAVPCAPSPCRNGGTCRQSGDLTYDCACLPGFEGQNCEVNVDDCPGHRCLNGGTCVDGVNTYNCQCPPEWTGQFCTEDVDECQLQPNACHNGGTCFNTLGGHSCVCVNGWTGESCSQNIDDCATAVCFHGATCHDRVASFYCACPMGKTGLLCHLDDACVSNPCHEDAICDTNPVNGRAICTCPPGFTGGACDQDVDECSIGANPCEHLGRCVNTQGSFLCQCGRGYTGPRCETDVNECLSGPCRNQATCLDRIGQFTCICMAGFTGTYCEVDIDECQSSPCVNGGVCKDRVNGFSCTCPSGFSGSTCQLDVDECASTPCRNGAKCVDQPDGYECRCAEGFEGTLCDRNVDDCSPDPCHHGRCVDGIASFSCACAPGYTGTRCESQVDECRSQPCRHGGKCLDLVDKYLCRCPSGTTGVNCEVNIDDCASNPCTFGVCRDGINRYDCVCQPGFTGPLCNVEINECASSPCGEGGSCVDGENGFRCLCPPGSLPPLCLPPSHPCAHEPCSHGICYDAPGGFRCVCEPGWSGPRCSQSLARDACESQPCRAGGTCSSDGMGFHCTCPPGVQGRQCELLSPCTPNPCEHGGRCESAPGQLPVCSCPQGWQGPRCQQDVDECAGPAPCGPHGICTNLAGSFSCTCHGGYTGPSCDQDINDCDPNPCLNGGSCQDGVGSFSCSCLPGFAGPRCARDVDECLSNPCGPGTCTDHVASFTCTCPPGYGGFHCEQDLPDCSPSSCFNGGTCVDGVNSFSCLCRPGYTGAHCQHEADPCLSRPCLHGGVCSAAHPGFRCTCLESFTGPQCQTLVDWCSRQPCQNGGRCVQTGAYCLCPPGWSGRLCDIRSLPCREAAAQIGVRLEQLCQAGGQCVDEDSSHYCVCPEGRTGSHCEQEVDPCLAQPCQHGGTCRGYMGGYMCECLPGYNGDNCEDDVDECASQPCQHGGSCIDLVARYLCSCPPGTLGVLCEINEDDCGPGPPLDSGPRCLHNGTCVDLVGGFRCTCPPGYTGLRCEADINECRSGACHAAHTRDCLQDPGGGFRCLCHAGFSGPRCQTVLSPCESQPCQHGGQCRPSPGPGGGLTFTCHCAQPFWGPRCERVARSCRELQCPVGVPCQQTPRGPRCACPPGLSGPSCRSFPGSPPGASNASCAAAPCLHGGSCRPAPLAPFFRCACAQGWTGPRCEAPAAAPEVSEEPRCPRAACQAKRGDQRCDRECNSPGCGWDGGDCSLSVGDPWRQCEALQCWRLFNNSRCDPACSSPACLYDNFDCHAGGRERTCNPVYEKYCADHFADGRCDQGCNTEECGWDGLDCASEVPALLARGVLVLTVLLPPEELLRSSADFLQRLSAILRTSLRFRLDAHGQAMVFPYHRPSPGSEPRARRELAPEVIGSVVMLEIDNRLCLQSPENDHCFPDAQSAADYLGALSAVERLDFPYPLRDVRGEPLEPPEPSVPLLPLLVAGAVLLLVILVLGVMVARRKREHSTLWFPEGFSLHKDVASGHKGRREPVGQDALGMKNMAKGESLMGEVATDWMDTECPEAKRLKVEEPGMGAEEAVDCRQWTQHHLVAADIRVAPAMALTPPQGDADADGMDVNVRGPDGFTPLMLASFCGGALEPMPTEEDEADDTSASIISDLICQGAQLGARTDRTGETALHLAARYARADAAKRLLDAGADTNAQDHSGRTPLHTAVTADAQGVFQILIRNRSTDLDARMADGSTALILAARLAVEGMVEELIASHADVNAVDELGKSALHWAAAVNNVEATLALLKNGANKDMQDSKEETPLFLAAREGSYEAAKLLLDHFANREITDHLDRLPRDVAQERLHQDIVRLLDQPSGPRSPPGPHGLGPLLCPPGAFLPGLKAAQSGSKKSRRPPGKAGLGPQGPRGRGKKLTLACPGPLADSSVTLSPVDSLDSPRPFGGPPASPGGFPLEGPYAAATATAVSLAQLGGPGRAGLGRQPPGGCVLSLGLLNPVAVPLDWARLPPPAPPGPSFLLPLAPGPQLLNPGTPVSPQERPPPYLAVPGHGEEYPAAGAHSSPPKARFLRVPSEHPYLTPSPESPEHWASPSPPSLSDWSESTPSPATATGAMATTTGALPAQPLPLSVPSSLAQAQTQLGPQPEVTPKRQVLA
Sequence of Dickkopf-related protein 1 (Homo sapiens) (O94907 whole entry, looked up): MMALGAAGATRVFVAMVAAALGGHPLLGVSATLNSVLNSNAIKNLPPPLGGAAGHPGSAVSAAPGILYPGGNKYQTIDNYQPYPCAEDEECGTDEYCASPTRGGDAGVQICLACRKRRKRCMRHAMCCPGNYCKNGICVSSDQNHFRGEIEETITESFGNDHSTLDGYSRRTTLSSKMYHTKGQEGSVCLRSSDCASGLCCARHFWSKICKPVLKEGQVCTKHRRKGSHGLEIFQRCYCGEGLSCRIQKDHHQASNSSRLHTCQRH
Sequence of Follistatin-related protein 3 (Homo sapiens) (O95633 whole entry, looked up): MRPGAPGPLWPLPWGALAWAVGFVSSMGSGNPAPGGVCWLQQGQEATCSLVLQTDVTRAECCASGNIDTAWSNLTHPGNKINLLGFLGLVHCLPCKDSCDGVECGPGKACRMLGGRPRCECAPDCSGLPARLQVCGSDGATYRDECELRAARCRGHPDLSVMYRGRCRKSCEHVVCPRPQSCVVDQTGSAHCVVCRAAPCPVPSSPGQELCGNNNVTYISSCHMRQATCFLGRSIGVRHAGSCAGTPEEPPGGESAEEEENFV

SMILES | composite z-score [1] | z-score [2] | z-score [3] | z-score [4] | composite z-score [5] | z-score [6] | composite z-score [7] | composite z-score [8] | composite z-score [9] | composite z-score [10] | composite z-score [11] | composite z-score [12] | composite z-score [13] | z-score [14] | composite z-score [15] | composite z-score [16] | composite z-score [17] | composite z-score [18] | composite z-score [19] | composite z-score [20]
C=C(CCCC)C(=O)CC[C@@H](OC(=O)c1cccnc1)c1ccc(CO)o1 | 1.55 | 0.544 (inactive) | 0.115 (inactive) | 0.275 (inactive) | 1.45 | -0.211 (inactive) | -0.105 | 1.61 | 1.12 | 0.021 | 1.15 | 0.0013 | -0.269 | 0.08 (inactive) | 1.21 | 0.958 | 0.641 | 0.916 | 0.576 | 1.3
CC(C)C(=C=CC[C@@H](O)c1ccccc1OCCO)CCO | 0.895 | -2.18 (inactive) | -17.8 (active) | -2.09 (inactive) | -0.559 | 0.364 (inactive) | -0.0998 | 0.315 | 0.428 | -0.096 | 0.116 | -0.258 | 0.133 | -0.0616 (inactive) | 1.36 | 0.0661 | -0.195 | 0.0893 | 0.326 | 0.434
C#CCN(Cc1ccccc1Br)C(/C=C/c1ccccc1)CO (stereo not given) | -0.69 | -2.9 (inactive) | -19.4 (active) | 0.934 (inactive) | 0.123 | 0.556 (inactive) | -0.144 | -0.193 | -0.598 | -0.277 | -0.877 | -0.23 | 0.326 | -1.03 (inactive) | 0.168 | -0.398 | -0.153 | -0.649 | -0.0455 | 0.904
CCOC(=O)C=Cc1cc([N+](=O)[O-])ccc1O | 0.385 | -1.21 (inactive) | -0.201 (inactive) | -1.62 (inactive) | 0.381 | -0.828 (inactive) | -0.088 | -0.609 | -0.465 | -0.141 | -0.551 | -0.14 | -0.134 | -1.72 (inactive) | -0.395 | -0.398 | -0.899 | -0.971 | -0.693 | -0.855
C=CCN1C(=O)[C@@]2(O[C@@H](CCO)[C@H]([Si](C)(C)c3ccc(OC)cc3)[C@H]2C)c2cc(NC(=O)c3ccc(OC)cc3)ccc21 | 1.54 | 0.411 (inactive) | -2.29 (inactive) | 1.02 (inactive) | 0.821 | 0.702 (inactive) | -0.0977 | 1.37 | 0.861 | -0.159 | 0.45 | -0.138 | -0.46 | -0.491 (inactive) | 1.09 | 0.587 | 0.424 | 0.722 | 0.532 | 1.32
C=CCOC(=O)[C@H]1[C@@H]2C(=O)O[C@@H](c3ccccc3)[C@@H](c3ccccc3)N2[C@@H](c2ccc(OCCOC(=O)[C@@H]3C[C@@H]4C(=O)N[C@@H](CCCC[N+](C)(C)C)C(=O)N4[C@@H]3c3ccc(O)cc3)cc2)[C@]12C(=O)Nc1ccccc12 | 1.55 | -1.27 (inactive) | -3.66 (inactive) | -1.02 (inactive) | 2.84 | 0.155 (inactive) | 0.236 | 1.64 | 1.12 | -0.0663 | 1.05 | 0.415 | -0.372 | -0.794 (inactive) | 0.805 | 1.3 | 0.383 | 1.24 | 0.716 | -0.0117
C=CC[C@@]1(C(N)=O)N=C(c2ccc(OCCCO)cc2)O[C@@H]1c1ccccc1CN=[N+]=[N-] | 0.867 | -0.884 (inactive) | -0.398 (inactive) | -0.512 (inactive) | 3.77 | 0.0086 (inactive) | 0.444 | 0.174 | 0.638 | 0.0651 | 1.02 | 0.917 | 1.19 | -1.63 (inactive) | 0.903 | 0.336 | -0.44 | 0.267 | -0.196 | 1.14
C=C(/C(=C/C[C@@H](OC(C)=O)c1ccc(OCCO)cc1)c1cnc2ccccc2c1)C(C)C | 1.26 | -0.0424 (inactive) | -1.56 (inactive) | -0.234 (inactive) | 1.06 | 0.762 (inactive) | -0.197 | 0.655 | 0.676 | -0.146 | 1.2 | -0.229 | 0.0459 | -0.837 (inactive) | 0.528 | -0.0912 | -0.103 | 0.77 | 0.218 | 1.5
CCOC1=C2C(CN(S(=O)(=O)c3ccc(C)cc3)C2c2ccc(C)cc2)C2C(=O)N(c3ccccc3)C(=O)C2C1 (stereo not given) | 0.952 | 0.218 (inactive) | 1.86 (inactive) | 0.852 (inactive) | 1.96 | 0.0696 (inactive) | -0.0515 | 0.257 | 0.875 | 0.0414 | 0.9 | 0.0373 | 0.267 | -0.113 (inactive) | 1.25 | 0.36 | 0.171 | 0.782 | 0.207 | 0.809
